Results with a measured potency or affinity are listed apart. The source made the active and inactive calls.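 How the source made its calls: active means compounds lowering HepG2 cell ATP luminescence with a fitted half-maximal concentration at most twice the top tested dose; inconclusive means flat fit with 30 to 70 percent signal loss, or poor fit; inactive means the rest.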
assay: HepG2 cell cytotoxicity, dose response, cytotoxicity control, luminescence plate reader, powder samples, set 2 (AID 651860); conditions: HepG2 viability, CellTiter-Glo ATP luminescence, 48 h; series mostly up to 26 µM

Row | Compound | outcome
1 | C[C@H](NC(=O)C1CCCC[C@H]1C(=O)O)c1ccccc1 (mixture of isomers) | inactive
2 | O=C(NC[C@@H]1c2ccccc2CCN1C(=O)[C@@H]1CCCC[C@@H]1C(=O)O)OCC1c2ccccc2-c2ccccc21 | inactive
3 | O=C(O)CC(=O)N1CCc2ccccc2C1CN1C(=O)c2ccccc2C1=O (centres undefined) | inactive
4 | O=C(O)C1CCCCC1C(=O)NCC1c2ccccc2CCN1C(=O)Cc1ccccc1 (centres undefined) | inactive
5 | Cc1cc(C)c(S(=O)(=O)Nc2ncnc3ccccc23)c(C)c1 | inactive
6 | CC(C)OC(=O)C(C(=O)C(F)(F)F)c1cc(NS(=O)(=O)c2ccccc2)c2ccccc2c1O (centres undefined) | inactive
7 | COC(=O)C(C(=O)OC)c1cc(NS(=O)(=O)c2c(C)cc(C)cc2C)c2ccccc2c1O | inactive
8 | O=C(O)CCCC(=O)N1CCc2ccccc2C1CN1C(=O)c2ccccc2C1=O (centres undefined) | inactive
9 | O=C(O)Cc1ccccc1C(=O)N1CCc2ccccc2[C@H]1CN1C(=O)c2ccccc2C1=O | inactive
10 | Cc1ccc(S(=O)(=O)NC[C@@H]2c3ccccc3CCN2C(=O)[C@@H]2CCCC[C@@H]2C(=O)O)c(C)c1 | inactive
11 | O=C(O)C1CCCCC1C(=O)N1CCc2ccccc2[C@H]1C(=O)NCCc1ccccc1 (some centres undefined) | inactive
12 | O=C(NC[C@@H]1c2ccccc2CCN1C(=O)[C@@H]1CCCC[C@@H]1C(=O)O)c1ccc(CCl)cc1 | inactive
13 | CC(=O)Nc1cc(NS(=O)(=O)c2c(C)cc(C)cc2C)c2ccccc2c1O | inactive
14 | O=C(O)C1CCCCC1C(=O)N1CCc2ccccc2C1CN1C(=O)c2ccccc2S1(=O)=O (centres undefined) | inactive
15 | Cc1cc(C)c(S(=O)(=O)Nc2nc(N(C)C)nc3ccccc23)c(C)c1 | inactive
16 | CCOC(=O)Cc1nc(NS(=O)(=O)c2c(C)cc(C)cc2C)c2ccccc2n1 | inactive
17 | O=C(O)[C@H]1CCCC[C@H]1C(=O)N1CCc2ccccc2[C@H]1CNc1nc(Cl)nc2ccccc12 | inactive

Row | Compound | outcome
18 | O=C(O)C1CCCCC1C(=O)N1CCc2ccccc2C1CN1C(=O)[C@H]2CCCC[C@H]2C1=O (some centres undefined) | inactive
19 | Cc1ccc(S(=O)(=O)NNc2nc(N3CC(O)CC3C(=O)O)nc3ccccc23)cc1 (centres undefined) | inactive
20 | Cc1cc(C)c(S(=O)(=O)Nc2cc(C(C(=O)OCc3ccccc3)C(=O)OCc3ccccc3)c(O)c3ccccc23)c(C)c1 | inactive
21 | O=C1c2ccccc2C(=O)N1C[C@@H]1c2ccccc2CCN1C(=O)OCc1ccccc1 | inactive
22 | O=C(O)[C@H]1CCCC[C@H]1C(=O)N1CCC2=C(CCCC2)C1CN1C(=O)c2ccccc2C1=O (some centres undefined) | inactive
23 | O=C(NC[C@@H]1c2ccccc2CCN1C(=O)[C@@H]1CCCC[C@@H]1C(=O)O)c1ccccc1CO | inactive
24 | CC(C)CNc1nc(NS(=O)(=O)c2ccccc2)c2ccccc2n1 | inactive
25 | COC(=O)CNc1nc(NS(=O)(=O)c2c(C)cc(C)cc2C)c2ccccc2n1 | inactive
26 | O=C(O)C1CCCCC1C(=O)N1CCc2ccccc2C1c1ccccc1 (centres undefined) | inactive
27 | O=C(Cc1ccccc1)NC[C@@H]1c2ccccc2CCN1C(=O)[C@@H]1CCCC[C@@H]1C(=O)O | inactive
28 | O=C1c2ccccc2C(=O)N1CC1=NCCc2ccccc21 | inactive
29 | O=C(O)[C@H]1C2C=CC(C2)[C@H]1C(=O)N1CCc2ccccc2C1CN1C(=O)c2ccccc2C1=O (some centres undefined) | inactive
30 | O=C(O)[C@H]1CCCC[C@H]1C(=O)N1CCc2ccccc2[C@H]1CNS(=O)(=O)c1ccccc1 | inactive
31 | COC(=O)C1CCCCC1C(=O)N1CCc2ccccc2C1CN1C(=O)c2ccccc2C1=O (centres undefined) | inactive
32 | Cc1ccc(S(=O)(=O)NNc2nc(C(C(=O)OC(C)C)C(=O)C(F)(F)F)nc3ccccc23)cc1 (centres undefined) | inactive
33 | O=C(O)[C@H]1CCCC[C@H]1C(=O)N1CCc2ccccc2[C@H]1CNS(=O)(=O)c1ccc([N+](=O)[O-])cc1 | inactive
34 | O=C(NCCCN1CCOCC1)c1ccccc1C(=O)NC[C@@H]1c2ccccc2CCN1C(=O)C1CCCCC1C(=O)O (some centres undefined) | inactive

— PubChem BioAssay AID651860 (Broad Institute, 2012)
